# According to PubChem BioAssay:
# Values without a mark were called inactive. The list shows a part of the results. The source made the active and inactive calls. Rule as the data show it, unless noted: active = inhibition above about 30%; inactive = the rest.
# How the values were obtained:
# [1] = molecular target: Nuclear receptor coactivator 3 (Homo sapiens) (UniProt Q9Y6Q9); assay: SRC3 coactivator transcriptional activity inhibitors, confirmation, cell-based, luminescence, quadruplicate (AID 588792;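 active = mean inhibition over 43.08%, the solvent-only control mean plus 3 SD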;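 also: 0% = DMSO treated cells and 100% = gossypol at 36 µM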); conditions: HEK293 GAL4-SRC3 luciferase reporter, at 3.6 µM, hits give high values
# [2] = test system: transactivating tegument protein VP16 (Human herpesvirus 1), Gal4-VP16 luciferase reporter; assay: VP16 transactivation inhibitors, counter-screen for SRC3 inhibitor project, cell-based, luminescence, high throughput (AID 588794); conditions: mammalian cells, VP16-driven luciferase reporter luminescence; at 3.6 µM; hits give high values
# [3] = test system: transactivating tegument protein VP16 (Human herpesvirus 1); assay: VP16 transactivation reporter inhibitors, counter-screen for SRC2 inhibitor project, cell-based, luminescence, single concentration (AID 652007; in the data active = inhibition above about 36%); conditions: cell-based VP16 transactivation luciferase reporter, at 8.9 µM, hits give high values
# [4] = molecular target: Nuclear receptor coactivator 2 (Homo sapiens) (UniProt Q15596); assay: SRC2 coactivator transcriptional activity inhibitors, confirmation, cell-based, luminescence, HEK293, triplicate (AID 652008;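 active = mean inhibition above 46.5%, the solvent-only control mean plus 3 SD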;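 also: 0% = DMSO-treated cells and 100% = Gossypol at 36 µM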); conditions: HEK293 GAL4-SRC2 luciferase reporter, at 8.9 µM, hits give high values
# [5] = StAR promoter reporter inhibitors, counter-screen for LRH-1 inverse agonist project, cell-based, luminescence, high throughput (AID 651611; in the data active = inhibition above about 28%); conditions: StAR promoter luciferase reporter counterscreen, at 3.6 µM, hits give high values
# [6] = molecular target: Nuclear receptor subfamily 5 group A member 2 (Homo sapiens) (UniProt O00482); assay: LRH-1 (NR5A2) inverse agonists, retest, confirmation, cell-based, luminescence (AID 651613; in the data active = inhibition above about 42%;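 also: HEK293T cells co-transfected with LRH-1 and StAR promoter luciferase reporter; 0% = vehicle wells and 100% = parental cells lacking receptor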); conditions: cell-based LRH-1 luciferase reporter, inverse agonism; at 3.6 µM; hits give high values
# [7] = molecular target: Steroidogenic factor 1 (Homo sapiens) (UniProt Q13285); assay: SF1 (NR5A1) inverse agonists, counter-screen for LRH-1 inverse agonist project, cell-based, luminescence, high throughput (AID 651614; in the data active = inhibition above about 44%;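 also: cells cotransfected with StAR promoter reporter and SF1 expression vector; 0% = vehicle on cells with receptor and 100% = vehicle on cells lacking receptor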); conditions: cell-based SF1 luciferase reporter, at 3.6 µM, hits give high values
# [8] = VP16 transactivation reporter inhibitors, counter-screen for LRH-1 inverse agonist project, cell-based, luminescence, high throughput (AID 651615; in the data active = inhibition above about 33%); conditions: Gal4-VP16 luciferase reporter cells, at 3.6 µM, hits give high values
# [9] = Gal4-VP16 luciferase reporter inhibitors, counter-screen for COUP-TFII antagonist project, cell-based, luminescence, HEK293 (AID 687007; in the data active = inhibition above about 13%); conditions: at 8.5 µM, hits give high values
# [10] = molecular target: COUP transcription factor 2 (Homo sapiens) (UniProt P24468); assay: NR2F2 transcriptional activity inhibitors, confirmation, cell-based, luciferase reporter, HEK293, triplicate (AID 687008;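 active = mean inhibition over three repeats above a set limit taken from the earlier primary screen, cut at about 38% in these data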;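 also: 100% = cells given the luciferase reporter alone without the COUP-TF2 vector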); conditions: HEK293 NGFI-A luciferase reporter, luminescence; at 8.5 µM; hits give high values
# Chain of COUP transcription factor 2 (Homo sapiens) (P24468 whole entry, looked up): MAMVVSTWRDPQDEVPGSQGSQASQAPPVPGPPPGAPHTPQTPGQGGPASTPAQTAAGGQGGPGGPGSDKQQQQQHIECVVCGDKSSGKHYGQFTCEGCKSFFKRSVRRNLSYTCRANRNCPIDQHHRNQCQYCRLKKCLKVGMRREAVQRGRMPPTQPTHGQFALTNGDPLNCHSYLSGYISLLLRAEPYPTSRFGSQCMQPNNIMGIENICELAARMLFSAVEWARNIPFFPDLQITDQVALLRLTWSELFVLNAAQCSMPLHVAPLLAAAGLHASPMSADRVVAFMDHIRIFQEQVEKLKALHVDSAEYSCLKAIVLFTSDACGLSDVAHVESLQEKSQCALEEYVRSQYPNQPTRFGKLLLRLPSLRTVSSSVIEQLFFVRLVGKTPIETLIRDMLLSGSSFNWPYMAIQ
# Chain of Nuclear receptor coactivator 2 (Homo sapiens) (Q15596 whole entry, looked up, the tested form may be a part): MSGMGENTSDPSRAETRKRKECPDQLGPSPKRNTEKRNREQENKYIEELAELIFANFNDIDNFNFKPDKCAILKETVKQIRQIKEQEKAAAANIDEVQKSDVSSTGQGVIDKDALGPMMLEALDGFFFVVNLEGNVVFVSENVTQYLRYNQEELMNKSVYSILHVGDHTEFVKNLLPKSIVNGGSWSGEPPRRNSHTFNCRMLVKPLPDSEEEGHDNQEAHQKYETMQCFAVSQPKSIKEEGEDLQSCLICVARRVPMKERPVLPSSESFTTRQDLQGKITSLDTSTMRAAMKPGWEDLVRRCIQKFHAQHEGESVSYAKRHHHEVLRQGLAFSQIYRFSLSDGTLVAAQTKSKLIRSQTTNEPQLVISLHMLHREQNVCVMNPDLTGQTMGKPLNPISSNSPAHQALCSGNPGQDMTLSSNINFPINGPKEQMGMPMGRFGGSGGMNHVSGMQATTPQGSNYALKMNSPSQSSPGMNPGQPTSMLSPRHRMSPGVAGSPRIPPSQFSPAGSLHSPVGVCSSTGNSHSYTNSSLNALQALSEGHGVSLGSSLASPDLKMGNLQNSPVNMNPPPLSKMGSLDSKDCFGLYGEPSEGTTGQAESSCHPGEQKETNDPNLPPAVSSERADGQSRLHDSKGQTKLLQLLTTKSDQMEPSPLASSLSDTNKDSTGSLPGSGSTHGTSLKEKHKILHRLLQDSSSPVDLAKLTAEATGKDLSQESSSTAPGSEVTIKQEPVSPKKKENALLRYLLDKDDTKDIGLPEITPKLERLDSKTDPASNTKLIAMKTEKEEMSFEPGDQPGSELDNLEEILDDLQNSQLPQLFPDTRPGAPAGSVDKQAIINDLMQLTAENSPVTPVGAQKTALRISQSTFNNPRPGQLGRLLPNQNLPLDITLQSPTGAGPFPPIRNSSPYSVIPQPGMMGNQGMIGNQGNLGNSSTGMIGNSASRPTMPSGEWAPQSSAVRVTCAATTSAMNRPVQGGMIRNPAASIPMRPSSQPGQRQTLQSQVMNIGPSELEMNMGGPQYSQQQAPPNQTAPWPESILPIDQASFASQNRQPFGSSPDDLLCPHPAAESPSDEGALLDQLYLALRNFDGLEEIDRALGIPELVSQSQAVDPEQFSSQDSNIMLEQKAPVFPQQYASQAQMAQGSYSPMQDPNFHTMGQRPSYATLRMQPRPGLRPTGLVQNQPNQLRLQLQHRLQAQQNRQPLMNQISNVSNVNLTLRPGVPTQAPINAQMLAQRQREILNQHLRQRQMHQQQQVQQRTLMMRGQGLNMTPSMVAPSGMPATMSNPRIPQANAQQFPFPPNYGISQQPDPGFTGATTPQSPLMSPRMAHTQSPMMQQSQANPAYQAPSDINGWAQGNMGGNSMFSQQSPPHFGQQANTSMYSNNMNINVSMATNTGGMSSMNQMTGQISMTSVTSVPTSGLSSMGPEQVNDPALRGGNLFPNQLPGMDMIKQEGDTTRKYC
# Chain of Steroidogenic factor 1 (Homo sapiens) (Q13285 whole entry, looked up, the tested form may be a part): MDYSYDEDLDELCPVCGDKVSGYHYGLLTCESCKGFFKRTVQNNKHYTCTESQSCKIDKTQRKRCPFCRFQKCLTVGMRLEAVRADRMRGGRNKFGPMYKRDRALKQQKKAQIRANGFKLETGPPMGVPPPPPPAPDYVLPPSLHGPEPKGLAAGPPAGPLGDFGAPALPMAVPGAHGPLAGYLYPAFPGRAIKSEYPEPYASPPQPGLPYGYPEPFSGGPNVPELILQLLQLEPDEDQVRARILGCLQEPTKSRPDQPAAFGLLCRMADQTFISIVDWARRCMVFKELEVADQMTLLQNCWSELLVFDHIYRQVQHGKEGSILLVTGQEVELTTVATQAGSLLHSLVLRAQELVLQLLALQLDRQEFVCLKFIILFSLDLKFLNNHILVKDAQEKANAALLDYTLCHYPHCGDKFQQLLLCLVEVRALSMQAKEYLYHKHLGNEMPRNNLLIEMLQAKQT
# Chain of Nuclear receptor coactivator 3 (Homo sapiens) (Q9Y6Q9 whole entry, looked up, the tested form may be a part): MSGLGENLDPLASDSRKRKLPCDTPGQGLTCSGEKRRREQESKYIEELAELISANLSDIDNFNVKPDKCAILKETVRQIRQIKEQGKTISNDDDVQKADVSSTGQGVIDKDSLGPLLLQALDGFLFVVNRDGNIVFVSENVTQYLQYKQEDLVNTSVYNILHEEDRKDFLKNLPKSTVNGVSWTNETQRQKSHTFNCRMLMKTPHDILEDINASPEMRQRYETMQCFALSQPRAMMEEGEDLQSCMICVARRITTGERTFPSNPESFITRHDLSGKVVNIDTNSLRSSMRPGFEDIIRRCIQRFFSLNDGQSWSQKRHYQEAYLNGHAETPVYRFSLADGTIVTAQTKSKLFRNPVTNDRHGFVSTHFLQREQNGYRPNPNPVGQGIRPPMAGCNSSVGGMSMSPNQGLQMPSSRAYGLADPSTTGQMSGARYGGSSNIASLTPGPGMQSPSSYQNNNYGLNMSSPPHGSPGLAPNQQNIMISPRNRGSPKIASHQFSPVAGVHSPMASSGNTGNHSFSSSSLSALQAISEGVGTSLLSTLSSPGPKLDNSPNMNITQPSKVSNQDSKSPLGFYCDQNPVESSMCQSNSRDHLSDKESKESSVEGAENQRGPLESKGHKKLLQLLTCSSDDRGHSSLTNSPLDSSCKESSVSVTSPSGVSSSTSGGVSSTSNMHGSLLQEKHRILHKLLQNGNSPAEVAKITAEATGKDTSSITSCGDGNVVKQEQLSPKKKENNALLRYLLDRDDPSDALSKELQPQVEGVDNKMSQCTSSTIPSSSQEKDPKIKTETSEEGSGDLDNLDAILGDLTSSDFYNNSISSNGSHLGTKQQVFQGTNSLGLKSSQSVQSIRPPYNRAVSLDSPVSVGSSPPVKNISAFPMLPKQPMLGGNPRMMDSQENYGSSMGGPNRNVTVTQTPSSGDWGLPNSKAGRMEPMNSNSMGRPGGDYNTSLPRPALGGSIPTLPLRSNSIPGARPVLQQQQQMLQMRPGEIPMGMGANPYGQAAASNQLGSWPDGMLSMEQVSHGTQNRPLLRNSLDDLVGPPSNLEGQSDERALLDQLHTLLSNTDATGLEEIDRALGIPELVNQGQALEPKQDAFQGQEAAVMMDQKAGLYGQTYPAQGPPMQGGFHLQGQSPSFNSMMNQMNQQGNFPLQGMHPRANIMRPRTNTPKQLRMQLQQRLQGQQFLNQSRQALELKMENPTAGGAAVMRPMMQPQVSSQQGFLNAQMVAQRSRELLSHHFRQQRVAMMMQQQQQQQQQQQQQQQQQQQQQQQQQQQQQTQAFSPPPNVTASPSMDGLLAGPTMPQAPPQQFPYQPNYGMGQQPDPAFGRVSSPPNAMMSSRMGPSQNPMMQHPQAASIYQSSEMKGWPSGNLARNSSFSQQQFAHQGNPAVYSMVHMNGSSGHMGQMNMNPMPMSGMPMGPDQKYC
# Chain of Nuclear receptor subfamily 5 group A member 2 (Homo sapiens) (O00482 whole entry, looked up): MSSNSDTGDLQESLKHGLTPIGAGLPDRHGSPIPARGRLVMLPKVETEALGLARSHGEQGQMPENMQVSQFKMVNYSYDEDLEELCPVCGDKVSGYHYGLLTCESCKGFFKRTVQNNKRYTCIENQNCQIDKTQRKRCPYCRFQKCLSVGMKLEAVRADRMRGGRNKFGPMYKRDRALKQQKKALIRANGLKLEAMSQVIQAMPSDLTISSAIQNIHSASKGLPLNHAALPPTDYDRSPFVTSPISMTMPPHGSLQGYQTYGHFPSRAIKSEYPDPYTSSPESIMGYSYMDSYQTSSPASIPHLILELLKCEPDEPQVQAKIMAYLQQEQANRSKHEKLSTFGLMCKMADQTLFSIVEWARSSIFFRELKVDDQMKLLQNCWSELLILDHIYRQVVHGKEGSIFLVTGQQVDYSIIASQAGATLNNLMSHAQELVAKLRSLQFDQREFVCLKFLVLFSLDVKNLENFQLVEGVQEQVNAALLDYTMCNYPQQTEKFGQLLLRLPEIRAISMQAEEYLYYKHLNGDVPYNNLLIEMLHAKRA
structure (smiles),measurement,setting,value
COc1ccc(-c2noc(CCC(=O)NCCCN3CCC(Cc4ccccc4)CC3)n2)cc1,inhibition,[1],-0.27%
same,inhibition,[2],10.7%
same,inhibition,[3],-4.69%
same,inhibition,[4],15.6%
COCC1CCN(C(=O)c2cc(COc3cccc4cnccc34)on2)CC1,inhibition,[1],11.1%
same,inhibition,[2],37.7% (active)
same,inhibition,[3],3.58%
same,inhibition,[4],43.1%
O=C(/C=C/c1ccccc1)CC(O)(c1ccccc1)C(F)(F)C(F)F (stereo not drawn),inhibition,[1],11%
same,inhibition,[2],4.32%
same,inhibition,[3],7.22%
same,inhibition,[4],19.9%
O=C(NC(CSCc1ccccc1)C(=O)N/N=C/c1ccc(O)cc1O)c1ccc([N+](=O)[O-])cc1 (stereo not drawn),inhibition,[1],31.7%
same,inhibition,[2],34.8% (active)
same,inhibition,[3],-26.8%
same,inhibition,[4],8.58%
CCc1ccc(-c2nc(CS(=O)CC(=O)NCc3ccco3)c(C)o2)cc1 (stereo not drawn),inhibition,[1],10.8%
same,inhibition,[2],-12.6%
same,inhibition,[3],3.28%
same,inhibition,[4],56.7% (active)
O=C(Nc1ccc(OCC(=O)N2CCOCC2)cc1)c1cncc(Br)c1,inhibition,[1],29.6%
same,inhibition,[2],23%
same,inhibition,[3],3.8%
same,inhibition,[4],26.1%
CC[n+]1cc(C)ccc1/C=C/c1ccc(N(C)C)cc1,inhibition,[1],45.1% (active)
same,inhibition,[2],58.8% (active)
same,inhibition,[5],57% (active)
same,inhibition,[6],91.7% (active)
same,inhibition,[7],85.7% (active)
same,inhibition,[8],80% (active)
same,inhibition,[9],-0.96%
same,inhibition,[10],62.6% (active)
CC(C)(C)C(=O)Nc1ccc(C(=O)N/N=C/c2ccccc2OC(=O)c2ccc(Cl)cc2)cc1,inhibition,[1],27.4%
same,inhibition,[2],7.22%
same,inhibition,[3],6.84%
same,inhibition,[4],35.1%
Cc1nc([N+](=O)[O-])c(Sc2nc3ccccc3n2C)n1Cc1ccccc1,inhibition,[1],30.1%
same,inhibition,[2],13.4%
same,inhibition,[3],31.9%
same,inhibition,[4],46.5%
Cc1cccc(CN2CCN(C(=O)CCl)CC2)c1,inhibition,[1],31.7%
same,inhibition,[2],18.2%
same,inhibition,[3],38% (active)
same,inhibition,[4],33.5%
COC(=O)c1ccc2c(=O)n(CCCCCC(=O)O)c(=S)[nH]c2c1,inhibition,[1],16.4%
same,inhibition,[2],15.1%
same,inhibition,[3],6.79%
same,inhibition,[4],32.2%
Cn1c(/C=C/c2ccc(Br)cc2)c([N+](=O)[O-])c(=O)n(C)c1=O,inhibition,[1],45.2% (active)
same,inhibition,[2],47.8% (active)
same,inhibition,[3],15.8%
same,inhibition,[4],40.7%
COc1ccc(OCC(=O)N/N=C/c2ccc(O[C@@H]3O[C@H](CO)[C@@H](O)[C@H](O)[C@H]3O)cc2)cc1,inhibition,[1],20.5%
same,inhibition,[2],60.1% (active)
same,inhibition,[6],64.5% (active)
same,inhibition,[7],72.1% (active)
COC(=O)c1c(C)n(-c2ccc(OC)cc2)c2ccc(O)cc12,inhibition,[1],41.4%
same,inhibition,[2],24.1%
same,inhibition,[3],-4.83%
same,inhibition,[4],28.1%
Cc1c(/C(O)=C2\C(=O)C(=O)N(CCN(C)C)C2c2ccccc2)cnn1-c1ccccc1 (stereo not drawn),inhibition,[1],15.8%
same,inhibition,[2],-3.19%
same,inhibition,[3],-15.3%
same,inhibition,[4],10.1%
CCc1ccc(/C=C/C(=O)c2c(C)cc(C)[nH]c2=O)cc1,inhibition,[1],55.5% (active)
same,inhibition,[2],50.1% (active)
same,inhibition,[3],17.5%
same,inhibition,[4],40.1%
Cc1ccc(C2=NN(C(=O)CCl)C(c3cccs3)C2)o1 (stereo not drawn),inhibition,[1],36.8%
same,inhibition,[2],13.5%
same,inhibition,[3],17.2%
same,inhibition,[4],56.9% (active)
CCCCCCC[N+](CC)(CC)CCCCc1ccc(Cl)cc1,inhibition,[1],22.1%
same,inhibition,[2],28.2%
same,inhibition,[6],79% (active)
same,inhibition,[7],66.2% (active)
CC[C@@]1(O)C(=O)OCc2c1cc1n(c2=O)Cc2cc3c(CN(C)C)c(O)ccc3nc2-1,inhibition,[1],89.8% (active)
same,inhibition,[2],53.2% (active)
same,inhibition,[6],99.7% (active)
same,inhibition,[7],85.7% (active)
same,inhibition,[3],32.9%
same,inhibition,[4],46%
Cc1nnc(SC(=O)N2c3ccccc3Sc3ccccc32)s1,inhibition,[1],80.8% (active)
same,inhibition,[2],28.2%
same,inhibition,[3],37.9% (active)
same,inhibition,[4],60.4% (active)
Cc1ccc(-n2nnnc2Sc2ccc(S(=O)(=O)NCCN(C)C)cc2[N+](=O)[O-])cc1,inhibition,[1],33.8%
same,inhibition,[2],35.9% (active)
same,inhibition,[3],18.6%
same,inhibition,[4],31.4%
Cc1cc2nccc(-c3ccncc3)n2n1,inhibition,[1],38.2%
same,inhibition,[2],22.4%
same,inhibition,[3],3.85%
same,inhibition,[4],33.4%
Cc1cc(C)cc(OCC(=O)NCC2CCCO2)c1 (stereo not drawn),inhibition,[1],18.4%
same,inhibition,[2],-9.18%
same,inhibition,[3],-1.96%
same,inhibition,[4],28.9%
O=C(CCl)N(c1ccccc1)C1CCCCC1,inhibition,[1],30.5%
same,inhibition,[2],-7.5%
same,inhibition,[5],43.5% (active)
same,inhibition,[6],70.4% (active)
same,inhibition,[7],66.2% (active)
same,inhibition,[8],16.5%
same,inhibition,[3],55.6% (active)
same,inhibition,[4],57.8% (active)
CCCCN(CC)Cc1ccc(CNC(=S)Nc2ccc(C)cc2Cl)o1,inhibition,[1],14.2%
same,inhibition,[2],-5.53%
same,inhibition,[3],12.7%
same,inhibition,[4],30.4%
O=S(=O)(/C(=C/c1ccc(C(F)(F)F)cc1)c1nc2ccccc2[nH]1)c1ccccc1,inhibition,[1],61.5% (active)
same,inhibition,[2],58.3% (active)
same,inhibition,[3],71.8% (active)
same,inhibition,[4],30.6%
O=C(C1=C(c2ccccc2)C(=O)c2ccccc2C1=O)c1ccccc1,inhibition,[1],93.3% (active)
same,inhibition,[2],90.4% (active)
same,inhibition,[3],63.8% (active)
same,inhibition,[4],66.4% (active)
COCCN(C(=O)CCl)C(C(=O)NC1CCCCC1)c1ccccc1C (stereo not drawn),inhibition,[1],52.3% (active)
same,inhibition,[2],38.7% (active)
same,inhibition,[3],45.5% (active)
same,inhibition,[4],58.5% (active)
CCN(c1cccc(C)c1)c1ncnc2nc[nH]c12,inhibition,[1],35.9%
same,inhibition,[2],21.8%
same,inhibition,[3],-7.68%
same,inhibition,[4],28.4%
CCCCCCCN(c1ccccc1)[C@@H]1C[C@H]2CCCC(=O)N3CC[C@@H](C1)[C@@H]23,inhibition,[1],6.93%
same,inhibition,[2],30.5% (active)
same,inhibition,[3],25%
same,inhibition,[4],35%
CC(=O)Nc1ccc(NC2=C/C(=N/S(=O)(=O)c3cccs3)c3ccccc3C2=O)cc1,inhibition,[1],3.29%
same,inhibition,[2],9.98%
same,inhibition,[3],9.81%
same,inhibition,[4],49.5% (active)
Cc1nc([N+](=O)[O-])c(Sc2nc3ccccc3[nH]2)n1Cc1ccccc1,inhibition,[1],16.1%
same,inhibition,[2],6.02%
same,inhibition,[3],-3.82%
same,inhibition,[4],32.5%
O=C(O)c1ccc(N/N=C/c2ccc3c(c2)OCO3)cc1,inhibition,[1],-1.59%
same,inhibition,[2],-12.1%
same,inhibition,[3],-0.58%
same,inhibition,[4],51.3% (active)
COc1ccc(-c2csc3ncnc(NCCN4CCOCC4)c23)cc1,inhibition,[1],34.1%
same,inhibition,[2],37.6% (active)
same,inhibition,[3],0.34%
same,inhibition,[4],41.1%
CC(C)CCOc1cccc(OCC(=O)Nc2ccncc2)c1,inhibition,[1],-1.73%
same,inhibition,[2],35.9% (active)
same,inhibition,[5],21.4%
same,inhibition,[6],61% (active)
same,inhibition,[7],60.3% (active)
same,inhibition,[8],58.9% (active)
same,inhibition,[3],27.6%
same,inhibition,[4],38%
O=C(c1ccc(F)cc1)C(CN1CCOCC1)c1ccccc1 (stereo not drawn),inhibition,[1],44.1% (active)
same,inhibition,[2],55.9% (active)
same,inhibition,[3],35%
same,inhibition,[4],82.6% (active)
Cc1ccc(/C=C2\SC(=S)N(CCCC(=O)Nc3ccc(O)cc3)C2=O)cc1,inhibition,[1],18.4%
same,inhibition,[2],10.3%
same,inhibition,[3],36.9% (active)
same,inhibition,[4],69.4% (active)
O=S(=O)(c1ccc(F)cc1)c1snnc1-c1ccccc1,inhibition,[1],29%
same,inhibition,[2],8.39%
same,inhibition,[3],27.8%
same,inhibition,[4],28.7%
CCOC(=O)c1c(C)nn(-c2ccc(NC(=O)/C=C/C(=O)O)cc2)c1C,inhibition,[1],10.7%
same,inhibition,[2],-2.88%
same,inhibition,[3],8.16%
same,inhibition,[4],62.7% (active)
COc1ccc(COC(=O)C2=C(C)NC(=O)NC2c2ccc(OC)cc2)cc1 (stereo not drawn),inhibition,[1],11.2%
same,inhibition,[2],20.8%
same,inhibition,[3],12%
same,inhibition,[4],33%
CCN(CC)c1ccc(-n2c(C)c(C(C)=O)c(C(C)=O)c2C)cc1,inhibition,[1],4.48%
same,inhibition,[2],25.7%
same,inhibition,[3],-2.52%
same,inhibition,[4],11.8%
Cc1ccc2nc(NC(=O)CSCC(=O)OCC(=O)c3ccc(Br)cc3)sc2c1,inhibition,[1],36.5%
same,inhibition,[2],40.5% (active)
same,inhibition,[3],77.8% (active)
same,inhibition,[4],89.2% (active)
Cc1ccc(-n2c(-c3ccc(Cl)cc3)c[n+]3c2CCC3)cc1,inhibition,[1],16.1%
same,inhibition,[2],21.9%
same,inhibition,[3],13.4%
same,inhibition,[4],18.6%
COc1cc(/C=C/C(=O)c2ccc3c(c2)OCCO3)cc(Br)c1OCC(=O)N(C)C,inhibition,[1],76.6% (active)
same,inhibition,[2],62.6% (active)
same,inhibition,[3],30.9%
same,inhibition,[4],50.3% (active)
CC(=O)OCCN1c2ccccc2Sc2cnccc21,inhibition,[1],43.4% (active)
same,inhibition,[2],26.4%
same,inhibition,[3],-4.99%
same,inhibition,[4],23.7%
CCCCn1c(CCl)nc2cc(S(=O)(=O)N3CCOCC3)ccc21,inhibition,[1],71.6% (active)
same,inhibition,[2],34.6% (active)
same,inhibition,[3],22%
same,inhibition,[4],64.1% (active)
COc1ccc(NC(=O)/C(Cl)=C(/Cl)S(=O)(=O)Cc2ccccc2)cn1,inhibition,[1],-15.3%
same,inhibition,[2],8.74%
same,inhibition,[3],80.4% (active)
same,inhibition,[4],72.4% (active)
C=C(C(=O)c1ccccc1)C(C)C(=C)C(=O)c1ccccc1,inhibition,[1],44.4% (active)
same,inhibition,[2],33.4% (active)
same,inhibition,[3],53.9% (active)
same,inhibition,[4],51.8% (active)
Cc1cccc(Nc2nc(N)nc(CCl)n2)c1C,inhibition,[1],62.8% (active)
same,inhibition,[2],31.1% (active)
same,inhibition,[3],14.2%
same,inhibition,[4],55.7% (active)
Cc1nn(C)cc1C(C)NC(=O)c1cc(COc2cccc3cnccc23)on1 (stereo not drawn),inhibition,[1],18.6%
same,inhibition,[2],24.9%
same,inhibition,[3],-5.71%
same,inhibition,[4],33.3%
COc1ccc(C(=O)Nc2ccc(C)cn2)c(OC)c1,inhibition,[1],-0.48%
same,inhibition,[2],-4.91%
same,inhibition,[3],23.7%
same,inhibition,[4],49.8% (active)
